Laboratory results taken from the supplement of paper PMC10981050.
Where “and” joins values, the source holds several entries; their conditions need not be identical. Equal entries are not always repeated. Structures can show the parent of a compound that is named as a salt.

How the values were obtained:
Assay in all cases: cell viability relative to vehicle control; higher = less cytotoxic
Conditions in all cases: 10 µM
K562 = test system: K562
Procedure, shortened: (§1)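 Each screen used CRISPR-edited mutant and wild-type clones from four leukaemia lines. Compounds were acoustically dispensed at a single 10 µM dose, and CellTiter-Glo luminescence was read after 48 h with the supernatant first removed. Viability was analysed in Genedata Screener and given as percent of the on-plate vehicle control.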

MARIMO = test system: MARIMO
Procedure, shortened: as §1

MOLM14 = test system: MOLM14
Procedure, shortened: as §1

OCI-AML2 = test system: OCI-AML2
Procedure, shortened: as §1

| Compound | cell viability (K562; SRSF2 genotype: SRSF2 P95H/wt) | cell viability (K562; SRSF2 genotype: SRSF2 wt/wt) | cell viability (MARIMO; SRSF2 genotype: SRSF2 P95H/wt) | cell viability (MARIMO; SRSF2 genotype: SRSF2 wt/wt) | cell viability (MOLM14; SRSF2 genotype: SRSF2 P95H/wt) | cell viability (MOLM14; SRSF2 genotype: SRSF2 wt/wt) | cell viability (OCI-AML2; SRSF2 genotype: P95H/wt) | cell viability (OCI-AML2; SRSF2 genotype: wt/wt) |
| --- | --- | --- | --- | --- | --- | --- | --- | --- |
| O=C(c1ccc(Cl)cc1Cl)n1nnc2ccccc21 | 54.8% and 62.1% | 70.3% | 48.4% | 46.2% | 59.3% | 49.6% | 37.9% | 29.3% |
| CC(C)NCC(O)COc1ccc(COCCOC(C)C)cc1 (centres undefined) [Bisoprolol fumarate] | 94.1% and 90.5% | 89.9% | 93.2% | 94.5% | 83.8% | 91.5% | 93.6% | 99.8% |
| CS(=O)(=O)Nc1ccc([N+](=O)[O-])cc1OC1CCCCC1 | 99.4% and 103% | 97% | 102% | 95.3% | 94.4% | 98.8% | 107% | 101% |
| CN[C@@H](C)C(=O)N[C@H](C(=O)N1CCC[C@H]1c1nc(C(=O)c2ccc(F)cc2)cs1)C1CCCCC1 | 84.3% and 92.2% | 89.4% | 70.1% | 82.2% | 58.3% | 82.3% | 75.8% | 90.5% |
| COc1ccc(Cl)c(Nc2nc3ccccc3nc2NS(=O)(=O)c2cccc(NC(=O)C(C)(C)N)c2)c1 [Pilaralisib (XL147)] | 87.3% and 96.2% | 84% | 68.6% | 66% | 59.3% | 55% | 52.3% | 54.6% |
| CCOc1ccccc1N=Nc1c(C)[nH]n(-c2nc(-c3ccccc3)cs2)c1=O | 95.7% and 103% | 91.9% | 101% | 96.5% | 97.8% | 95.9% | 108% | 97.2% |
| Nc1nc(NCCc2ccc(O)cc2)nc2nc(-c3ccco3)nn12 | 92.4% and 100% | 94.8% | 102% | 110% | 94.4% | 104% | 97% | 104% |
| O=C(c1ccccc1)C(O)O [Phenylglyoxal hydrate] | 95.7% and 96.9% | 104% | 86.3% | 86.1% | 67.8% | 66% | 81.6% | 100% |
| CCCCCOc1ccc(-c2ccc(-c3ccc(C(=O)N[C@H]4C[C@@H](O)[C@@H](O)NC(=O)[C@@H]5[C@@H](O)[C@@H](C)CN5C(=O)[C@H]([C@@H](C)O)NC(=O)[C@H]([C@H](O)[C@@H](O)c5ccc(O)cc5)NC(=O)[C@@H]5C[C@@H](O)CN5C(=O)[C@H]([C@@H](C)O)NC4=O)cc3)cc2)cc1 | 77.8% and 78.3% | 80.5% | 95.7% | 94.3% | 82.7% | 84.5% | 77.5% | 82.8% |
| CN(C)c1ccc(C(=C2C=CC(=[N+](C)C)C=C2)c2ccc(N(C)C)cc2)cc1 [Crystal violet] | 0.3% and 0.45% | 1.14% | 0.76% | 1.04% | 0.09% | 0.09% | 0.06% | 0.11% |
| CC(C)C[C@H](NC(=O)CNC(=O)c1cc(Cl)ccc1Cl)B1OC(=O)CC(CC(=O)O)(C(=O)O)O1 (some centres undefined) [Ixazomib Citrate (MLN9708)] | 2.32% and 2.83% | 4.01% | 0.72% | 2.45% | 0.35% | 0.36% | 0.42% | 1.49% |
| O=c1cc(-c2ccc(O)cc2)oc2c([C@@H]3OC[C@H](O)[C@H](O)[C@H]3O)c(O)c([C@@H]3O[C@H](CO)[C@@H](O)[C@H](O)[C@H]3O)c(O)c12 [Schaftoside] | 113% and 106% | 113% | 108% | 107% | 112% | 105% | 106% | 105% |
| NC1(Cc2ccc(Cl)cc2)CCN(c2ncnc3[nH]ccc23)CC1 | 55.4% and 60.1% | 50.8% | 36.5% | 35.1% | 17.7% | 17% | 35.3% | 30.9% |
| NS(=O)(=O)NCCNc1nonc1/C(=N/O)Nc1ccc(F)c(Br)c1 | 97.2% and 102% | 95.5% | 102% | 104% | 103% | 100% | 106% | 109% |
| COc1cc(OC)c2c(=O)[nH]c(-c3cc(C)c(OCCO)c(C)c3)nc2c1 | 81.8% and 87.1% | 87.5% | 80.1% | 71.1% | 77.8% | 81.3% | 79% | 86% |
| Cc1ccc(NC(=O)c2ccc(CN3CCN(C)CC3)cc2)cc1Nc1nccc(-c2cccnc2)n1 [Imatinib Mesylate (STI571)] | 11.9% and 25.7% | 16.7% | 103% | 104% | 80.7% | 94% | 82.3% | 78% |
| Cc1[nH]c(/C=C2\C(=O)Nc3ccc(S(=O)(=O)N(C)c4cccc(Cl)c4)cc32)c(C)c1C(=O)N1CCN(C)CC1 | 62.4% and 64.8% | 80.7% | 50.9% | 53.2% | 0.26% | 64.6% | 0.09% | 0.12% |
| Cc1cc(C)nc(O)n1.O=C(Nc1ccc([N+](=O)[O-])cc1)Nc1ccc([N+](=O)[O-])cc1 [Nicarbazin] | 100% and 101% | 110% | 97% | 106% | 103% | 101% | 120% | 97.1% |
